# Screening results deposited in PubChem by National Center for Advancing Translational Sciences (NCATS).
# Pf Dd2 growth: inhibitors of Plasmodium falciparum Dd2 growth; Potency, µM (highest dose often 28.9 µM), hits mostly inhibitors; P. falciparum Dd2 growth, SYBR Green, 72 h; 120,000 tested, 4.3% active; active = well fitted inhibition curve with a large enough effect; note: nearly all actives have a fitted effect of over 65% in size
#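 Infected erythrocytes (Dd2, 0.3% parasitemia, 2.5% hematocrit final) are added to compound in RPMI-1640/Albumax II medium, grown 72 h at 37C in low oxygen, then lysed with saponin/Triton-X containing SYBR Green and read by fluorescence.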
# Hits are given with their value; - = inactive; [ ] = remark or other dose. This excerpt belongs to a sample that is enriched for hits.
SMILES,Pf Dd2 growth
COc1ccc(N2CCN(C(=O)COc3ccc(-c4nnc5n4CCCC5)cc3)CC2)cc1,0.71µM
COc1cc(NC(=O)C2CCN(c3cnc4ccccc4n3)CC2)cc(OC)c1OC,-
CN(C)c1ccc(CNC(=O)Cn2c(-c3cccs3)cc3cc(Cl)ccc32)cc1,-
COc1ccc2c(c1)CN(C1COC1)CC[C@H]1COC(=O)N21,-
COC(=O)c1ccc2nc(C[C@@H]3C[C@@H](C(C)C)[C@H](CNCc4ccccc4F)C=C3C)[nH]c2c1,4.5µM
Cc1noc(-c2nc(Cc3ccc(F)cc3)no2)n1,-
CN(C)C[C@@H]1CN(S(C)(=O)=O)C[C@H]1NC(=O)c1cscn1,-
COC(=O)C1=C(C)NC(=O)NC1c1ccc(O)cc1 (stereo unspecified),-
CCOc1ccc2c(c1)c(=O)c(C(=O)c1ccc3c(c1)OCO3)cn2Cc1ccc(F)cc1,-
CC1Oc2ccc(NC(=O)c3ccccc3F)cc2CN(Cc2ccccc2F)C1=O (stereo unspecified),-
CCOCc1nc(C2CCCN(C(=O)Cc3ccccc3C)C2)no1 (stereo unspecified),-
COc1ccc(CCc2nnc3n2CCCC3)cc1,-
CCc1ccc(S(=O)(=O)N2CCCC(Cn3cnc4cccnc43)C2)cc1 (stereo unspecified),-
COc1ccc(C2=CC(c3cc(Br)ccc3F)n3c(nc4ccccc43)N2)cc1 (stereo unspecified),-
O=[S+]1([O-])NCC2(CCN(Cc3ccc(Cl)cc3)C2)Oc2ccncc21 (stereo unspecified),-
CCn1nccc1C(=O)NC1CCCN(c2cc(N(C)C)ncn2)C1 (stereo unspecified),-[5.79 µM]
CC(C)NC(=O)N1CCN(C(=O)c2ccc(N(C)C)cc2)C[C@H]1C(=O)N[C@@H](CC1CCCCC1)C(N)=O,-
O=[S+]1([O-])NCC2(CCN(Cc3ccccn3)C2)Nc2ccccc21 (stereo unspecified),-
CC(=O)NC1(C)CCCN(Cc2cc(Br)cs2)C1 (stereo unspecified),-
O=C1NCN(Cc2ccc(Cl)cc2)C12CCN(Cc1cccc3ccccc13)CC2,-
O=C1COCC2(CN1Cc1c(F)cccc1Cl)CN(c1ccc(C(F)(F)F)cn1)C2,-
CCN1CCC2(Cc3ccccc3CN(C(=O)Cc3ccc(OC)cc3)C2)C1 (stereo unspecified),8.9µM
O[C@]1(c2ccccc2)CCN(Cc2ccco2)C[C@H]1N1CCCC1,0.63µM
COc1ccc(-c2cc3nc(C)c(CCC(=O)N4CCN(c5ccccc5)CC4)c(C)n3n2)c(OC)c1,-
C[C@@]1(O)CCN(Cc2ccc(Br)o2)C[C@H]1N1CCCC1,-[5.79 µM]
SMILES,Pf Dd2 growth
Cc1ccc(CN2C(=O)NC3(CCN(C(=O)c4ccncc4)CC3)C2=O)cc1,-
CN(CC(=O)N1CCc2c(c(-c3nncn3-c3ccccc3)nn2C)C1)S(=O)(=O)c1cnc[nH]1,-
CS(=O)(=O)N1CCCN(C(=O)C2CC2)c2ccccc21,-
O=C(O)C1=NOC2CN(C(=O)C3CCCCC3)CC12 (stereo unspecified),-
COCCN1CC(CO)C2(CCN(Cc3cccc(C#N)c3)CC2)C1 (stereo unspecified),-
CCOc1ccc(C2c3[nH]c4ccccc4c3CCN2C(=O)CCC2CCCC2)cc1 (stereo unspecified),-
Oc1ccc(-c2nc(C3CC3)nc3c2CCN(Cc2ccc(OC(F)(F)F)cc2)CC3)cc1,-
CCC(CC)C(=O)N1CCC2(CC1)C(=O)N(C)c1ccccc12,-
COCCNC(=O)[C@H]1C[C@H](Oc2cccnc2)CN1C(=O)Nc1cccc(F)c1,-
Cc1nc2nncn2c(Nc2ccc(F)cc2)c1C,-
O=C1NCN(Cc2ccc(Cl)cc2)C12CCN([S+](=O)([O-])c1cccs1)CC2,-
CNC(=O)[C@@H]1CN(C(=O)c2ccc(Br)cc2F)C[C@H]1CO,-
CC(C(=O)NCc1cccnc1N(C)CCc1ccccn1)n1cccc1 (stereo unspecified),-
CCOc1ccccc1NC(=O)NC1CCN(C(=O)N2CC3CC(C2)[C@H]2CCCC(=O)N2C3)CC1 (stereo partly specified),-
COCCc1noc(-c2ccccc2OC2CN(S(=O)(=O)C(C)C)C2)n1,8.9µM
COc1cccc(-c2nc3c(c(SCc4ccccc4Cl)n2)Cc2c(CO)cnc(C)c2O3)c1,-
O=C(NCC1CC1)c1cn(C2CN(C(=O)NCC3CCCO3)C2)nn1 (stereo unspecified),-
Cc1noc(C)c1-c1cc2c(cc(-c3ccccc3)n2C)c(-c2cnn(C)c2)n1,-
CC(=O)N1CCCC2(COc3ccccc3S(=O)(=O)N2)C1 (stereo unspecified),-
CC(C)c1noc([C@@H]2C[C@@H](O)CN2Cc2ccc(CO)o2)n1,-
Cc1nnc(NC(=O)C[C@H]2NC(=O)c3ccccc3NC2=O)s1,-
CCCN(CCC)CCCNC(=O)Cn1ncc2c3ccccc3n(Cc3ccccc3F)c2c1=O,5.01µM
O=C(NCc1cccc(Cl)c1)C(=O)Nc1ccc2nc3n(c(=O)c2c1)CCCCC3,-
CCN(C1CCOCC1)C1CN(C(=O)c2nccn2C)C1,-
COCCNS(=O)(=O)c1cc(C(=O)O)cc(-c2cccc3cccnc23)c1,-
SMILES,Pf Dd2 growth
CCc1cc(=O)n(CC(=O)Nc2cc(OC)c(OC)c(OC)c2)c(N2CCOCC2)n1,-
CCOc1ccc(C2c3[nH]c4ccccc4c3CCN2C(=O)CSCc2ccc(F)cc2)cc1 (stereo unspecified),11µM
COc1ccc(CN2CCCC3(COc4ccccc4[S+](=O)([O-])N3)C2)cc1 (stereo unspecified),-
CN1C[C@H](NCc2cccc(Cl)c2)CCC[C@@H](C(=O)NCc2cc(F)cc(F)c2)CC1=O,-
CNC(=O)[C@@H]1CNC[C@H]1c1n[nH]c(C)n1,-
Cc1cnc(C(=O)N2CCc3nnc([C@@H]4C[C@@H](O)CN4C)n3CC2)cn1,-
CCCOc1ccc(-c2nn(-c3ccccc3)cc2C2NC(=O)NC(C)=C2C(=O)OC)cc1 (stereo unspecified),10µM
COc1ccc(CN2C=C(C(=O)OCc3noc(-c4ccc(C)cc4)n3)C(C)=NS2(=O)=O)cc1,11µM
CCn1ncc(CN2CCCC23CCN(c2ccc(C(F)(F)F)cn2)CC3)c1C,10µM
COCCOC1CN(C2CCN(Cc3cccc(F)c3)CC2)C12CCCCC2 (stereo unspecified),3.5µM
COc1cccc2sc(=NC(=O)c3ccc(S(=O)(=O)N4CCCCC4)cc3)n(C)c12,-
Nc1nc(C2CC(NC(=O)c3cnn(Cc4ccccc4)c3)C2)cc(=O)[nH]1 (stereo unspecified),-
COc1ccc(C2Cn3nnc(-c4noc(-c5ccc(C)cc5)n4)c3CO2)cc1 (stereo unspecified),-
CCN(C(=O)Cn1cnc2onc(-c3ccc(F)cc3)c2c1=O)c1ccc(OC)cc1,11µM
O=C([C@@H]1C[C@H](Oc2cccnc2)CN1C(=O)CC1CCCCC1)N1CCCC1,-
Cn1cc(CN2CCN3C(=O)N(C4CCOCC4)C[C@H]3C2)cn1,-
CCOC(=O)c1ccc(N2C(=O)c3n[nH]c(C)c3C2c2cccc(Br)c2)cc1 (stereo unspecified),12.6µM
